Data: the supplement of paper PMC10981050
Values joined by “and” are separate entries in the source; they are usually repeats but may differ in a detail not shown here. Identical values can stand only once. Counter-ions that a name gives are not always drawn.

Columns and labels:
Test in all cases: cell viability relative to vehicle control; higher = less cytotoxic
Conditions in all cases: 10 µM
[1] = test system: K562
Summary of the method: (§1)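 CRISPR-edited SRSF2 P95 mutant and isogenic wild-type clones of four leukaemia lines were screened against Selleck bioactive, kinase and epigenetic probe libraries, with identity-inconsistent compounds removed. Compounds were acoustically dispensed into 384-well plates at a single 10 µM dose, with 2000 cells in 50 µL medium per well. After 48 h, supernatant was removed and CellTiter-Glo luminescence was read. Viability was expressed as percent of the on-plate DMSO vehicle control, analysed in Genedata Screener.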

[2] = test system: MARIMO
Summary of the method: as §1

[3] = test system: MOLM14
Summary of the method: as §1

[4] = test system: OCI-AML2
Summary of the method: as §1

| SMILES | cell viability ([1]; SRSF2 genotype: SRSF2 P95H/wt) | cell viability ([1]; SRSF2 genotype: SRSF2 wt/wt) [%] | cell viability ([2]; SRSF2 genotype: SRSF2 P95H/wt) [%] | cell viability ([2]; SRSF2 genotype: SRSF2 wt/wt) [%] | cell viability ([3]; SRSF2 genotype: SRSF2 P95H/wt) [%] | cell viability ([3]; SRSF2 genotype: SRSF2 wt/wt) [%] | cell viability ([4]; SRSF2 genotype: P95H/wt) [%] | cell viability ([4]; SRSF2 genotype: wt/wt) [%] |
| --- | --- | --- | --- | --- | --- | --- | --- | --- |
| Cn1c(-c2ccccc2C(F)(F)F)nnc1C12CCC(c3noc(C4CC(F)(F)C4)n3)(CC1)CC2 | 87.3% and 92.5% | 84.7 | 88 | 99.8 | 79.8 | 87.7 | 99 | 94.8 |
| O=C(O)c1c[nH]c2cc(Cl)c(-c3ccc(C4(O)CCC4)cc3)cc12 | 91.2% and 101% | 95.2 | 92.8 | 115 | 106 | 102 | 86.5 | 96.9 |
| Oc1c(Cl)cc(Cl)c2cccnc12 [Chloroxine] | 62.1% and 63.6% | 66.6 | 21.6 | 14.7 | 55.5 | 63.2 | 1.78 | 3.9 |
| CCN(CC)CCOC(=O)c1ccc(N)cc1 [Procaine] | 100% and 99% | 102 | 99.6 | 108 | 107 | 105 | 104 | 101 |
| CC(=O)N[C@@H](CC(C)C)C(=O)N[C@@H](CC(C)C)C(=O)N[C@H](C=O)CCCNC(=N)N [Leupeptin Hemisulfate] | 94.1% and 83.4% | 86.2 | 90.8 | 97.3 | 85.8 | 90.1 | 97.4 | 97.7 |
| CCCCNC(=O)NS(=O)(=O)c1ccc(C)cc1 [Tolbutamide] | 98% and 102% | 102 | 105 | 116 | 102 | 105 | 101 | 110 |
| C=C(C)[C@@H]1CC[C@]2(C(=O)O)CC[C@]3(C)[C@H](CC[C@@H]4[C@@]5(C)CCC(=O)C(C)(C)[C@@H]5CC[C@]43C)[C@@H]12 [Betulonic acid] | 45.2% and 68% | 61.4 | 34.2 | 20.9 | 43.6 | 32.2 | 29.6 | 17.1 |
| C=C1/C(=C\C=C2/CCC[C@]3(C)[C@@H]([C@H](C)/C=C/[C@@H](O)C4CC4)CC[C@@H]23)C[C@@H](O)C[C@@H]1O [Calcipotriene] | 75.3% and 84.2% | 79.8 | 65 | 65.3 | 66.8 | 63.6 | 79.2 | 96.1 |
| O=C(O)c1ccc(O)cc1 [4-Hydroxybenzoic acid] | 93.3% and 100% | 98.8 | 93.4 | 97.5 | 98.4 | 99.5 | 87 | 102 |
| NCc1c[nH]c(=S)n1[C@H]1CCc2c(F)cc(F)cc2C1 [Nepicastat hydrochloride] | 100% and 97.2% | 96.6 | 92.2 | 97.4 | 88.4 | 101 | 101 | 103 |
| COC(=O)c1cc(O)c(O)c(O)c1 [Methyl gallate] | 103% and 104% | 96.7 | 89.7 | 101 | 90.6 | 104 | 96.9 | 110 |
| O=c1cc(-c2ccc(O)cc2)oc2cc(O)c(O)c(O)c12 [Scutellarein] | 92% and 86.2% | 95 | 102 | 91.3 | 107 | 103 | 102 | 97 |
| CC[C@H]1OC(=O)[C@H](C)[C@@H](O[C@H]2C[C@@](C)(OC)[C@@H](O)[C@H](C)O2)[C@H](C)[C@@H](O[C@@H]2O[C@H](C)C[C@H](N(C)C)[C@H]2O)[C@](C)(O)C[C@@H](C)C(=O)[C@H](C)[C@@H](O)[C@]1(C)O [Erythromycin] | 99.5% and 99.1% | 97.1 | 101 | 98.2 | 104 | 99.6 | 106 | 103 |
| Cc1cc(/C=C2/SC(=S)NC2=O)c(C)n1-c1cccnc1 [Optovin] | 85.7% and 83.4% | 85 | 92.2 | 102 | 89.3 | 90.5 | 107 | 97.2 |
| N#CN=C(NCCCCCCOc1ccc(Cl)cc1)Nc1ccncc1 | 26.1% and 17.5% | 25.9 | 16.8 | 26.9 | 6.24 | 1.39 | 6.42 | 6.39 |
| CC(C)c1nc(N(C)S(C)(=O)=O)nc(-c2ccc(F)cc2)c1/C=C/[C@@H](O)C[C@@H](O)CC(=O)O [Rosuvastatin Calcium] | 103% and 107% | 101 | 94.8 | 96.5 | 112 | 105 | 105 | 102 |
| CC(=O)/N=c1/sc(S(N)(=O)=O)nn1C [Methazolamide] | 109% and 102% | 95.2 | 106 | 111 | 98.5 | 102 | 100 | 105 |
| CN1CCN(CCCNc2ncc(Cl)c(-c3cc4c(C(=O)NC5CC5)cccc4s3)n2)CC1 | 97.4% and 98.7% | 93.2 | 81.4 | 85.8 | 58.8 | 79.9 | 68.8 | 72.7 |
| C[C@@H]1CC(=O)c2c(ccc3c2C(=O)c2cccc(O)c2C3=O)C1 | 77.9% and 93.8% | 94.6 | 67.6 | 57.6 | 53.9 | 68.5 | 43.4 | 43.6 |
| CCN1CC(CCN2CCOCC2)C(c2ccccc2)(c2ccccc2)C1=O (stereo not given) [Doxapram HCl] | 104% and 111% | 112 | 112 | 111 | 104 | 109 | 111 | 95.4 |
